Assay results: the supplement of paper PMC6555819

Columns and labels:
Experiment in all cases: PBM binding z-score (relative to random genomic background probes); higher = stronger binding; sequences stand for … in GC…GCGATTGACAGCGTAGAATGAAGG
[1] = test system: PPARg:RXRa DBDmut IVT, anti-RXR (DBD mutation: RXRa K156A/R161A, NR concentration 270 nM, RXRa partner concentration 90 nM)
Method in brief: (§1)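 Ligand-free nuclear receptor dimers were applied to custom Agilent 4×180K protein-binding microarrays whose double-stranded probes carried direct-repeat seeds, single-nucleotide variants, half-site ablations and random human genomic background sequences in 34-nt variable regions. Incubation lasted 1 h. Binding z-scores were computed against the random background probes from regression-normalized fluorescence.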

[2] = test system: PPARg:RXRa IVT, anti-PPARg (NR concentration 270 nM, RXRa partner concentration 90 nM)
Method in brief: as §1

[3] = test system: PPARg DBDmut:RXRa IVT, anti-PPARg (DBD mutation: PPARg1 K132A/R137A, NR concentration 270 nM, RXRa partner concentration 90 nM)
Method in brief: as §1

[4] = test system: PPARg DBDmut IVT, anti-PPARg (DBD mutation: PPARg1 K132A/R137A, NR concentration 270 nM)
Method in brief: as §1

[5] = test system: PPARg homodimer (NR concentration 180 nM)
Method in brief: as §1

[6] = test system: PXR:RXRa (NR concentration 270 nM, RXRa partner concentration 90 nM)
Method in brief: as §1

[7] = test system: PXR homodimer (NR concentration 270 nM)
Method in brief: as §1

[8] = test system: RARa:RXR (NR concentration 270 nM, RXRa partner concentration 90 nM)
Method in brief: as §1

[9] = test system: RARa homodimer (NR concentration 270 nM)
Method in brief: as §1

[10] = test system: RARb:RXRa (NR concentration 270 nM, RXRa partner concentration 90 nM)
Method in brief: as §1

[11] = test system: RARb homodimer (NR concentration 270 nM)
Method in brief: as §1

[12] = test system: RARg:RXRa (NR concentration 270 nM, RXRa partner concentration 90 nM)
Method in brief: as §1

[13] = test system: RARg homodimer (NR concentration 270 nM)
Method in brief: as §1

[14] = test system: RXRa DBDmut IVT, anti-RXR (DBD mutation: RXRa K156A/R161A, NR concentration 90 nM)
Method in brief: as §1

[15] = test system: RXRa homodimer (NR concentration 180 nM)
Method in brief: as §1

[16] = test system: THRa:RXRa (NR concentration 90 nM, RXRa partner concentration 90 nM)
Method in brief: as §1

[17] = test system: THRa homodimer (NR concentration 90 nM)
Method in brief: as §1

[18] = test system: VDR homodimer (NR concentration 270 nM)
Method in brief: as §1

Row | Sequence | PBM binding z-score [1] | PBM binding z-score [2] | PBM binding z-score [3] | PBM binding z-score [4] | PBM binding z-score [5] | PBM binding z-score [6] | PBM binding z-score [7] | PBM binding z-score [8] | PBM binding z-score [9] | PBM binding z-score [10] | PBM binding z-score [11] | PBM binding z-score [12] | PBM binding z-score [13] | PBM binding z-score [14] | PBM binding z-score [15] | PBM binding z-score [16] | PBM binding z-score [17] | PBM binding z-score [18]
1 | CAAACTCGGTCAAGGTCAAAGTCGGTTTGTGCCA | 4.82 | 4.77 | 1.56 | 0.439 | 3.17 | 4.98 | 2.66 | 4.81 | 1.43 | 4.49 | 4.47 | 5.26 | 5.55 | 2.48 | 4.82 | 4 | 3.53 | 4.43
2 | TCGAGTAGGTTACCAATGGGACATTCAGCTTTCT | 2.84 | 2.43 | -0.217 | 0.266 | -0.26 | 0.0751 | -0.84 | 0.149 | -0.599 | 0.695 | -0.0362 | 0.634 | 0.55 | 0.448 | 0.451 | 0.207 | -0.766 | -0.643
3 | AGTCAAAGTTCACTAGGTAAGGTAAGATTCAGCT | 1.79 | 4.24 | 1.06 | 0.795 | 2.55 | 3.83 | 2.61 | 3.3 | 1.36 | 4.8 | 3.88 | 4.78 | 6.02 | 4.18 | 3.95 | 2.51 | 1.03 | 3.36
4 | CGTACTAGGTCATTGACAGGACAGTGAATAGTAA | 7.67 | 7.54 | 3.72 | 3.85 | 3.05 | 1.64 | 0.269 | 2.54 | 0.282 | 3.67 | 2.49 | 4.45 | 4.13 | 2.38 | 2.6 | 2.9 | 0.971 | 1.45
5 | ACAGACAGGCGAGTGAAGGTAACTCAGCTGGACG | -0.427 | -0.121 | 0.466 | -0.29 | 0.0641 | -0.279 | -0.674 | 0.193 | -0.258 | 0.0266 | -0.318 | -0.0341 | -0.0147 | -0.699 | 0.296 | 0.0808 | -0.312 | -0.484
6 | ATACCAAGGTGATCGTGAGGGCGTTGATACTAAC | 0.642 | 0.871 | 0.129 | 1.25 | 0.383 | 1.29 | 0.775 | 0.85 | 0.505 | 0.796 | 1.07 | 0.664 | 0.461 | 0.501 | 0.36 | 2.16 | 1.23 | 1.36
7 | TAGCCCAGGTCAGATCGGGCCAGTATACGCTATA | -0.572 | 1.18 | -0.255 | -0.724 | -0.165 | 1.48 | -0.562 | 1.11 | -0.626 | 2.91 | 2.03 | 2.82 | 3.39 | -0.536 | 1.77 | 4.22 | 0.917 | -0.0558
8 | TCGAGTAGGTTACCAATGGGGCATTCATCTTTCT | 3.66 | 2.75 | -0.207 | -0.196 | 0.277 | 0.256 | -0.536 | 0.587 | -0.332 | 0.994 | 0.835 | 1.03 | 0.586 | 0.151 | 0.759 | 0.223 | -0.282 | -0.179
9 | ACAGACAGGTGAGGAAGGTAACTCAGGCTATCAT | 0.129 | 0.785 | 0.395 | -0.587 | -0.277 | -0.058 | -0.158 | 0.108 | 0.0819 | 0.494 | 0.672 | 0.425 | 0.577 | -0.639 | 0.267 | 0.957 | 0.208 | -0.55
10 | ATCGAAAGGTCGAAGGTGAGTAAACCCACCCGAA | 0.0227 | 2.17 | 0.972 | 0.487 | 1.89 | 3.11 | 0.0457 | 4.5 | 0.979 | 3.88 | 2.45 | 4.43 | 3.92 | 1.23 | 4.9 | 2.15 | 0.0401 | 1.17
11 | GCTGGTAGATCAAGGTTAAGAAAGACTAAGCTAA | -0.391 | 0.232 | -0.0433 | -0.0207 | -0.421 | 0.348 | -0.246 | 0.69 | 0.451 | 0.949 | 0.171 | 0.216 | 0.368 | -0.116 | 0.692 | 1.36 | -0.209 | -0.133
12 | CCTAACAGGCCAGGGTCACTCAAGCATTTCGCTT | 0.296 | 0.882 | -0.338 | -0.618 | 1.4 | 2.58 | -0.222 | 3.26 | 0.384 | 2.85 | 2.8 | 3.17 | 2.48 | 0.743 | 3.37 | 3.01 | 1.15 | 1.44
13 | TGTCAAAGTTCAATGGTAACGTAAGTATCCACAC | -0.339 | 3.53 | 0.89 | 1.61 | 2.42 | 3.89 | 2.86 | 2.38 | 1.11 | 4.58 | 3.32 | 4.79 | 5.39 | 3.67 | 3.74 | 1.39 | -0.627 | 3.52
14 | AGAATGAGGGTACCAAAGATCAGGGAAACGCTTG | 1.95 | 1.35 | 0.283 | 0.511 | -0.237 | -0.107 | 0.0728 | 0.253 | 0.0319 | 0.552 | 0.0111 | 0.44 | 0.506 | 0.104 | 0.821 | 0.502 | -0.667 | -0.0915
15 | TCTTGTAGATCACCAGGTTAAGAAAGCTGGCCAA | 2.51 | 1.98 | -0.0157 | 0.181 | 0.18 | 0.513 | -0.16 | 0.889 | 0.399 | 0.639 | 0.501 | 0.343 | -0.0575 | 1.03 | 1.06 | 1.06 | 0.422 | 0.245
